In the library only some 12% were active in any assay of this set; here they are far more common.
Marburg entry inh = qHTS for inhibitors of binding or entry into cells for Marburg Virus. Marburg virus pseudotyped entry inhibition, cell reporter. Potency, µM (series often up to 37.8 µM), inactives show at the top dose activity change, negative = inhibition, hits mostly inhibitors. 300,000 compounds, 1.8% hits; calls by dose curve; tested in HEK293 cells; note: potency is the fitted concentration of half-maximal effect; % is set by controls: 0 for no effect and ±100 for the full control effect
LASV entry inh = qHTS for Inhibitors of binding or entry into cells for Lassa Virus; Lassa virus pseudotype entry inhibition, cell reporter; Potency, µM (highest dose often 37.9 µM), for the others: at the highest dose activity change, negative = inhibition, most hits filed as inhibitors; 300,000 compounds, 1.2% hits; AID 540256, 2011; calls by dose curve; tested in HEK293 cells; note: potency is the fitted concentration of half-maximal effect; % is set by controls: 0 for no effect and ±100 for the full control effect; nearly all actives have a fitted effect of over 50% in size
Shiga toxin inh = A qHTS for Small Molecule Inhibitors of Shiga Toxin; AID 2315, 2010; Vero cells, Shiga toxin protein synthesis inhibition reporter; 290,000 compounds, 9.2% hits; inhibition, % at 38.7 µM; in the data active = inhibition mostly above about 28%, no sharp cut-off; inactive = mostly below about 43%; note: 0% is about no effect
CHX counter = Cycloheximide Counterscreen for Small Molecule Inhibitors of Shiga Toxin | cell reporter, cycloheximide protein synthesis inhibition counterscreen | max response, % | 300,000 compounds, 12% hits; in the data active = max response mostly above about 13%, no sharp cut-off; inactive = mostly below about 14%; note: read at 38.3 µM for the half of the compounds with a filed dose; 0% is about no effect
* marks the source's active call; other numbers are inactive results; u = inconclusive; x = no result shown; [ ] = dose if it differs, or a comment.

SMILES	Marburg entry inh	LASV entry inh	Shiga toxin inh	CHX counter
C/C=C/Cn1cccc(C(=O)Nc2ccc(OC)cc2)c1=O	7%[46.1 µM]	3%	44	22
CCN(CC)C(=O)Cn1cc(C(=O)C(=O)NCc2ccccn2)c2ccccc21	4%[46.1 µM]	16%[46.1 µM]	17	1
O=C(Nc1nccs1)c1ccc(Br)s1	x	x	60*	54*
O=C(c1ccccc1)c1cnc(Nc2ccccc2Cl)s1	u	-12%	89*	42*
C/C(CC(=O)Nc1ccc(C)c(Cl)c1)=N\NC(=O)Cc1ccccc1	-2%	-3%	-7	8
CNC(=O)COc1ccccc1C(=O)Nc1ccc2c(c1)oc1ccccc12	21µM*	u	20	6
COc1ccc(C(=O)/C=C2/C(=O)Nc3ccccc32)cc1OC	x	x	10	-1
CCSc1nc(=O)n(-c2ccccc2)c(C)c1C(C)=O	8%	13%	33*	16*
COc1ccc(-c2cc(C(=O)Nc3ccccc3)on2)cc1	x	x	124*	19*
Cc1ccc(C)n1-c1nnc(N2CCC(C(=O)Nc3ccccc3Br)CC2)s1	4%[46.1 µM]	-2%[46.1 µM]	x	x
O=C(NCCc1c[nH]c2ccccc12)c1cnc2n(c1=O)CCS2	x	x	59*	30*
CN/N=C(\Cc1nc2ccccc2[nH]1)c1ccc([N+](=O)[O-])cc1	x	x	57*	32*
O=C(Nc1nccs1)c1cccc(NC(=O)C2CC2)c1	-2%	16%	13	9
Cc1ccc2c(c1)c(N=Nc1cccc(C(=O)O)c1)c(O)n2C	x	x	60*	16*
Cc1ccc(NC(=O)c2cc3nc(C)cc(C)n3n2)cc1	u	u	101*	47*
CC(C)(C)C(=O)NCCc1nc2ccccc2n1CC(=O)c1ccc(Cl)cc1	u	-15%	-7	-6
CN(C)c1ccc(NC(=S)NCC2CCCO2)cc1 (centres undefined)	-5%	u	39*	42*
O=C1C2=C(Nc3ccccc3SC2c2ccco2)c2ccccc21 (centres undefined)	u	u	78*	33*
Cc1ccc(CCC(=O)Nc2nccs2)o1	14%	14%	17	40
CC(C)OCCCNC(=O)c1ccc(NC(=O)C2CCCO2)cc1 (centres undefined)	u	3%	-5	8
COc1cccc(NC(=O)C(C)SCc2ccccc2)c1 (centres undefined)	17%[46.1 µM]	7%[46.1 µM]	44*	23*
C[n+]1cccc(C(=O)N/N=C/c2ccc3c(c2)OCO3)c1	-1%[46.1 µM]	0%[46.1 µM]	-6	-6
c1ccc(CNc2ccc3ccccc3n2)nc1	u	u	58	30*
COc1ccc2c(CNCc3ccccc3OC)c(C(=O)O)n(Cc3ccc(F)cc3Cl)c2c1	x	16%[46.1 µM]	x	x
CC(C)(C)c1ccc(CN(Cc2ccco2)c2cnc(S(C)(=O)=O)nc2C(=O)Nc2ccc(F)cc2)cc1	u	-25%[46.1 µM]	x	x
SMILES	Marburg entry inh	LASV entry inh	Shiga toxin inh	CHX counter
O=Cc1cc2cc3c(cc2nc1Cl)OCCO3	x	x	46	7
CC(C)c1ccc(/C=C/C(=O)Nc2nn[nH]n2)cc1	x	x	28	13*
CCOC(=O)C1CCN(Cc2ccc(O)c3ncccc23)CC1	u	-25%	110*	22*
CN(C)c1cccc(C(=O)OCC(=O)N(C)c2ccccc2)c1	u	14%[46.1 µM]	-5	7
CCOC(=O)Cn1cnc2sc(C(=O)OC)c(C)c2c1=O	8%	6%	25*	11
C=CCNC(=O)CSc1nnc(C(CC)N(C)C)n1C1CCCCC1 (centres undefined)	x	x	-4	7
CC(=O)c1ccc(NC(=O)CSc2cn(CC(=O)N3CCCCC3)c3ccccc23)cc1	x	3%[46.1 µM]	x	x
O=S(=O)(NCc1cc(-c2ccccc2)no1)c1ccccc1	2%[46.1 µM]	-11%[46.1 µM]	30	7
Cc1ccc(C(=O)NC(=S)Nc2ccc(N3CCN(C(=O)c4ccco4)CC3)cc2)cc1	9%	-6%	-11	11
O=C(COC(=O)c1ccc2ccccc2n1)c1ccccc1	3%[46.1 µM]	x	52	46*
COc1ccc(N2CCN(C(=O)c3ccc(NS(=O)(=O)c4cccc(F)c4)cc3)CC2)cc1	-3%	1%	12	11*
CC(=O)N(C)c1nnc(-c2cnccn2)s1	-1%	9%	-23	-2
Cc1ccc2nc3ccc(N4CCCC4)nn3c(=O)c2c1	-13%	u	63	35*
C=CCOc1ccc(/C=C2\SC(N3CCCCC3)=NC2=O)cc1	18%[46.1 µM]	u	9	-3
Cc1ccc(-n2nc3ccc(N)cc3n2)cc1	u	11µM*	95	28*
